Among all 70,000 compounds or so, about 120 (0.17%) were called active. Shown is part of a subset that was picked to be rich in actives. A number with no mark means an inactive call. Rule as the data show it: active = inhibition above about 34%; inconclusive = no clear call, values can overlap the other calls; inactive = below about 11%.

The inhibition is the change of the read-out against control, counted positive when it falls.

For this assay, the target named is Isocitrate dehydrogenase [NADP] cytoplasmic (Homo sapiens) (UniProt O75874). The assay is described as follows: PubChem AID 624101.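 Also: 0% = DMSO and 100% = no enzyme.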 The following applies: IDH1 R132H reductase, diaphorase/resazurin fluorescence, 60 min; at 10 µM; active compounds read high. (Resazurin is reduced to fluorescent resorufin, in cell work by metabolically active cells.)
Chain of Isocitrate dehydrogenase [NADP] cytoplasmic (Homo sapiens) (O75874 whole entry R132H): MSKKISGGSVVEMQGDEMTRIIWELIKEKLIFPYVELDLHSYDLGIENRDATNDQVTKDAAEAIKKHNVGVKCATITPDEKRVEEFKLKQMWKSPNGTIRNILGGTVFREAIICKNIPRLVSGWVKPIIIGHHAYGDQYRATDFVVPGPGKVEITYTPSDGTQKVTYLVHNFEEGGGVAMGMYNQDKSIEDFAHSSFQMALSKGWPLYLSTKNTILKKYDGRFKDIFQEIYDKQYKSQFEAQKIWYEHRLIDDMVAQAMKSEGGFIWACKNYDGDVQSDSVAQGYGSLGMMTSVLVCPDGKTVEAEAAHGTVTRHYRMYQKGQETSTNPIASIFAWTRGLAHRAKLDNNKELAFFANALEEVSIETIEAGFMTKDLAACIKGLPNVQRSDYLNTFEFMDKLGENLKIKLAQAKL
Regarding `CO[C@H]1CN(C)C(=O)c2ccc(NS(=O)(=O)c3cn(C)cn3)cc2OC[C@H](C)N(C)C[C@H]1C`, the inhibition is -0.0025%.
Regarding `CO[C@@H](CN(C)C(=O)c1cnccn1)[C@@H](C)CN([C@@H](C)CO)S(=O)(=O)c1ccc(Cl)cc1`, the inhibition is 0.106%.
With `CO[C@@H]1CN(C)C(=O)c2ccc(NC(=O)C3CCCCC3)cc2OC[C@@H](C)N(Cc2nccs2)C[C@@H]1C` the figure was 0.03%; with `O=C(N[C@H]1CC[C@@H](CCNS(=O)(=O)c2ccc(F)cc2)O[C@@H]1CO)c1ccccn1`, 0.234%; with `COc1ccccc1-c1cnc2c(c1)C(=O)N([C@@H](C)CO)C[C@H](C)[C@@H](CN(C)C(C)=O)O2`, -1.01%.
Regarding `O=C(Nc1ccccc1F)N[C@@H]1CC[C@H](CC(=O)N2CCCCC2)O[C@H]1CO`, the inhibition was 0.211%.
As for `Cc1ccc(S(=O)(=O)N[C@@H]2CC[C@H](CCn3cc(C4(O)CCCC4)nn3)O[C@H]2CO)cc1`, the figure is 0.172%; as for `O=C(C[C@H]1C[C@@H]2c3cc(NC(=O)c4cccnc4)ccc3O[C@@H]2[C@H](CO)O1)NCc1ccccn1`, -0.419%; as for `O=C(NCC[C@H]1CC[C@@H](NC(=O)c2cnccn2)[C@H](CO)O1)Nc1ccc(Cl)cc1`, -0.362%.
With `CO[C@H]1CN(C)C(=O)c2ccc(NC(=O)c3nc4ccccc4s3)cc2OC[C@@H](C)N(Cc2cncnc2)C[C@H]1C`, the inhibition is -1.03%.
For `COc1ccc(NC(=O)N[C@H]2CC[C@H](CCn3cc(-c4ccccc4F)nn3)O[C@H]2CO)cc1`, the inhibition was -0.29%.
As for `COc1ccc(CNC(=O)C[C@@H]2CC[C@H](NC(=O)c3cccc(F)c3)[C@H](CO)O2)cc1`, the figure is 0.0345%; as for `CCCNC(=O)N1C[C@H](C)[C@H](OC)CN(C)C(=O)c2cc(NC(=O)CC)ccc2OC[C@H]1C`, -0.059%.
Consider `CN(C)CCCNC(=O)C[C@@H]1C=C[C@H](NC(=O)Cc2cccnc2)[C@H](CO)O1`, for which the inhibition was 0.394%.
With `Cc1ccc(S(=O)(=O)NCC[C@H]2CC[C@@H](NS(=O)(=O)c3ccccc3Cl)[C@H](CO)O2)cc1` the figure was 0.263%; with `CO[C@H]1CN(C)C(=O)c2cc(NC(=O)C3CC3)ccc2OC[C@H](C)N(C(=O)CN(C)C)C[C@H]1C`, 0.155%; with `O=C(C[C@H]1C=C[C@H](NC(=O)CC2CC2)[C@H](CO)O1)NCc1ccc(Cl)cc1`, -0.172%.
In the case of `Cc1ccc(-c2ccc3c(c2)O[C@@H](CN(C)C(=O)CC2CC2)[C@@H](C)CN([C@@H](C)CO)S3(=O)=O)cc1`, the inhibition was -0.129%.
`COCc1cn(CC[C@H]2CC[C@@H](NC(=O)Nc3ccc(OC)cc3)[C@@H](CO)O2)nn1`: the inhibition was 0.176%.
As for `C[C@H](CO)N1C[C@H](C)[C@H](CN(C)C(=O)C2CCOCC2)Oc2ncc(-c3ccccc3)cc2C1=O`, the figure is 0.163%; as for `Cc1ccc(S(=O)(=O)N[C@H]2C=C[C@@H](CC(=O)NCCc3ccncc3)O[C@@H]2CO)cc1`, -0.308%.
With `CO[C@@H](CN(C)S(=O)(=O)c1ccccc1)[C@@H](C)CN(Cc1ccccc1Cl)[C@H](C)CO`, the inhibition was -0.567%.
Consider `CO[C@H]1CN(C)C(=O)c2cc(NC(=O)C3CC3)ccc2OC[C@@H](C)NC[C@H]1C`, for which the inhibition was -0.162%.
For the compound `CS(=O)(=O)Nc1ccc2c(c1)[C@H]1C[C@H](CC(=O)NC3CCCC3)O[C@@H](CO)[C@H]1O2`, the inhibition was -0.18%.
With `CO[C@@H]1CN(C)C(=O)c2cc(NS(C)(=O)=O)ccc2OC[C@@H](C)N(C(=O)C2CCC2)C[C@@H]1C` the figure was -0.303%; with `O=C(C[C@H]1CC[C@@H](NC(=O)Nc2ccc(F)cc2)[C@@H](CO)O1)NCCN1CCCC1`, -0.0445%; with `Cc1noc(C)c1C(=O)N(C)C[C@H]1OCc2ccccc2-c2c(n(C)c3ccccc23)C(=O)N([C@@H](C)CO)C[C@H]1C`, -2%.
In the case of `CO[C@@H]1CN(C)C(=O)c2ccc(NS(C)(=O)=O)cc2OC[C@H](C)NC[C@H]1C`, the inhibition is 0.02%.
As for `Cc1ccc(S(=O)(=O)NCC[C@H]2CC[C@@H](NC(=O)C3CCOCC3)[C@@H](CO)O2)cc1`, the figure is 0.168%; as for `COc1ccccc1CNC(=O)C[C@@H]1C[C@H]2c3cc(NC(=O)CN(C)C)ccc3O[C@H]2[C@@H](CO)O1`, -0.208%.
With `CCCC(=O)Nc1ccc2c(c1)OC[C@H](C)N(CCC(F)(F)F)C[C@@H](C)[C@H](OC)CN(C)C2=O` the figure was -0.114%.
For the compound `CO[C@@H]1CN(C)C(=O)c2cc(NC(=O)C3CC3)ccc2OC[C@H](C)N(C(=O)CN2CCOCC2)C[C@@H]1C`, the inhibition was 0.377%.
Turning to `O=C(N[C@@H]1CC[C@H](CCn2cc(C3CC3)nn2)O[C@H]1CO)c1cccnc1`, the inhibition is 0.0945%.
As for `CCC(=O)Nc1ccc2c(c1)OC[C@@H](C)N(CC1CC1)C[C@H](C)[C@H](OC)CN(C)C2=O`, the figure is 0.102%.
As to `COc1ccccc1-c1cn(CC[C@H]2CC[C@H](NC(=O)Cc3ccccn3)[C@H](CO)O2)nn1`, the inhibition is 0.087%.
On to `CN(C)CCCNC(=O)C[C@@H]1C=C[C@H](NC(=O)c2ccccc2F)[C@H](CO)O1`, for which the inhibition is 0.626%.
As for `COCC(=O)Nc1ccc2c(c1)OC[C@@H](C)N(C(=O)c1cnccn1)C[C@H](C)[C@@H](OC)CN(C)C2=O`, the figure is 0.0305%; as for `CO[C@H]1CN(C)C(=O)c2cc(NS(=O)(=O)CC(F)(F)F)ccc2OC[C@@H](C)N(Cc2nccs2)C[C@@H]1C`, 0.457%.
As to `COc1ccccc1-c1cn(CC[C@H]2CC[C@@H](NC(=O)CCN3CCCCC3)[C@@H](CO)O2)nn1`, the inhibition was -0.639%.
As for `O=C(Cc1ccncc1)NCC[C@H]1CC[C@H](NC(=O)C2CC2)[C@H](CO)O1`, the figure is 0.014%; as for `O=C(C[C@H]1C[C@@H]2c3cc(NC(=O)CC4CC4)ccc3O[C@@H]2[C@H](CO)O1)NCc1cccnc1`, -0.193%.
As to `C[C@@H]1CN([C@H](C)CO)S(=O)(=O)c2ccc(-c3ccc(C(=O)N(C)C)cc3)cc2O[C@@H]1CN(C)C(=O)Nc1ccccc1F`, the inhibition was 0.371%.
Turning to `C[C@@H]1CN([C@H](C)CO)C(=O)c2cc(C#CC3CC3)cnc2O[C@@H]1CN(C)Cc1cccc(C(=O)O)c1`, the inhibition is -0.167%.
For the compound `O=C(Nc1ccc2c(c1)OCO2)N[C@@H]1CC[C@H](CC(=O)N2CCN(c3ccccc3)CC2)O[C@@H]1CO`, the inhibition is -0.0065%.
Turning to `C/C=C/c1cnc2c(c1)C(=O)N([C@@H](C)CO)C[C@@H](C)[C@@H](CN(C)C(=O)c1cnccn1)O2`, the inhibition was -1.79%.
Regarding `CO[C@H]1CN(C)C(=O)c2ccc(NC(=O)C3CCC3)cc2OC[C@@H](C)N(Cc2ccccn2)C[C@H]1C`, the inhibition is 0.331%.
With `CO[C@@H](CN(C)C(=O)c1cnccn1)[C@H](C)CN([C@H](C)CO)S(=O)(=O)c1ccc(C)cc1`, the inhibition is 0.027%.
With `COc1ccccc1S(=O)(=O)N[C@@H]1C=C[C@H](CC(=O)N2CCN(C)CC2)O[C@@H]1CO` the figure was 0.0315%.
Regarding `O=C(NCc1cccnc1)c1cnn2c(C(F)F)cc(-c3ccccc3)nc12`, the inhibition was -0.254%.
For `CCCN(C)C[C@H]1Oc2cc(C#CCC(C)C)ccc2S(=O)(=O)N([C@H](C)CO)C[C@H]1C`, the inhibition is -4.36%.
With `Cc1ccc(-c2cnc3c(c2)C(=O)N([C@@H](C)CO)C[C@H](C)[C@H](CN(C)C(=O)c2cccnc2)O3)cc1` the figure was -1.23%.
As for `CC(=O)N[C@H]1CC[C@H](CCNC(=O)C2CC2)O[C@H]1CO`, the figure is 0.591%; as for `CO[C@@H]1CN(C)C(=O)c2ccc(NC(=O)c3ccc(F)cc3)cc2OC[C@H](C)N(C)C[C@H]1C`, 0.002%; as for `COCC(=O)N(C)C[C@H]1Oc2cc(C#CC3CCCC3)ccc2S(=O)(=O)N([C@H](C)CO)C[C@@H]1C`, -1.42%.
With `Cc1ccc(S(=O)(=O)N[C@H]2CC[C@H](CC(=O)O)O[C@H]2CO)cc1`, the inhibition is -0.244%.
In the case of `C[C@@H]1CN([C@@H](C)CO)S(=O)(=O)c2ccc(C#Cc3ccccc3)cc2O[C@@H]1CN(C)C(=O)C1CC1`, the inhibition was -0.265%.
`O=C(N[C@@H]1CC[C@@H](CCn2cc(-c3ccccn3)nn2)O[C@@H]1CO)c1ccccc1`: the inhibition is 0.105%.
Turning to `O=C(C[C@H]1CC[C@@H](NC(=O)Nc2ccc(C(F)(F)F)cc2)[C@H](CO)O1)NCc1cc(F)cc(F)c1`, the inhibition was 0.19%.
`CO[C@H]1CN(C)C(=O)c2cc(NC(=O)Nc3ccccc3)ccc2OC[C@@H](C)N(C(=O)Nc2c(C)noc2C)C[C@@H]1C`: the inhibition was -0.138%.
With `O=C(Nc1ccc2c(c1)[C@@H]1C[C@H](CC(=O)N3CCOCC3)O[C@@H](CO)[C@@H]1O2)C1CCOCC1` the figure was -1%.
With `COc1cccc(C(=O)Nc2ccc3c(c2)OC[C@H](C)NC[C@H](C)[C@H](OC)CN(C)C3=O)c1` the figure was -0.351%.
With `CC(C)CC#Cc1ccc2c(c1)O[C@@H](CN(C)C(=O)c1ccccn1)[C@@H](C)CN([C@H](C)CO)S2(=O)=O` the figure was -2.87%; with `CO[C@H]1CN(C)C(=O)c2ccc(NC(=O)c3ccc4c(c3)OCO4)cc2OC[C@@H](C)NC[C@@H]1C`, 0.0335%.
Regarding `CCNC(=O)C[C@@H]1CC[C@H](NC(=O)NC2CCCCC2)[C@H](CO)O1`, the inhibition is 0.102%.
